Bioassay records from PubChem BioAssay.
The list is not random: actives were taken first. Their share in the collection is about 9.2%.
HTT ATP protect: protects HTT-Q103 PC12 cells, measured by ATP; 0.14% of 230,000 active; AID 1471; PC12 HTT-Q103 induced, cytoprotection, ATP luminescence, 40 h; Potency, µM (series often up to 56.4 µM), actives largely listed as activators; active = well fitted curve in the direction sought with a large enough effect; inconclusive = small, poorly fitted or top-dose-only effect, or another doubt; inactive = no such curve, though single readings can be large; an effect the other way counts as inactive or inconclusive; also: nearly all actives have a fitted effect of over 45% in size
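PC12 cells stably carrying ecdysone-inducible Htt exon 1 (Q103)–GFP were induced with 100 nM tebufenozide (final) alongside library compounds in a dose series. Cytoprotection was scored as retained ATP by ATPlite luminescence.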
HttQ103 aggreg: reduces HttQ103-GFP aggregates in PC12 cells; AID 1688; 1.1% of 220,000 active; Potency, µM (highest dose often 46.1 µM), hits mostly inhibitors; PC12 HttQ103-GFP aggregates, Acumen cytometry, 40 h; active = well fitted curve in the direction sought with a large enough effect; inconclusive = small, poorly fitted or top-dose-only effect, or another doubt; inactive = no such curve, though single readings can be large; an effect the other way counts as inactive or inconclusive; also: nearly all actives have a fitted effect of over 60% in size
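PC12 cells stably carrying ecdysone-inducible HTT exon 1 Q103–GFP were induced with tebufenozide (100 nM final) and treated with library compounds in titration. GFP aggregates in lysates were counted by laser scanning cytometry.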
HPGD block: inhibitors of human 15-hydroxyprostaglandin dehydrogenase (HPGD). P15428. purified HPGD, NADH fluorescence kinetic, PGE2 substrate. Potency, µM, actives largely listed as inhibitors. 4.3% of 150,000 active. AID 894
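NADH formation kinetics: reaction with 30 uM PGE2 and 1 mM NAD+ (final), 20 nM enzyme, Tris-HCl pH 8 with Tween 20, after 15 min compound preincubation at room temperature. Fluorescence change, last versus first of five reads.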
LMNA splice mod: modulators of lamin A splicing | HeLa LMNA splicing GFP/RFP minigene ratio, 48 h | 0.01% of 200,000 active | Potency, µM (titrated, usually from 46.1 µM), usual class: inhibitors | AID 1487; active = well fitted inhibition curve with a large enough effect in the signal ratio, with a control signal flat, not every such curve was filed as active; inconclusive = small, poorly fitted or top-dose-only effect, or effect the other way, or a change in a side signal; the % refers to the signal ratio
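S3 HeLa cells stably expressing lamin A-EGFP splicing minigene plus DsRed2, 600 cells/well, 48 h compound exposure at 37C. Laser-scanning cytometry; analysed as GFP (500-530 nm)/RFP (575-640 nm) total intensity ratio; 0.5% DMSO vehicle.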
ALDH1A1 block: blocks purified human ALDH1A1 activity | Potency, µM (highest dose often 75.3 µM), most hits filed as inhibitors | 7.3% of 220,000 active | AID 1030 | Purified ALDH1A1, NADH fluorescence, propionaldehyde substrate
JMJD2E inh: JMJD2E (human) inhibition. 1.6% of 230,000 active. JMJD2E catalytic domain, FDH-coupled NADH fluorescence (FDH is formaldehyde dehydrogenase). Potency, µM (titrated, usually from 57.1 µM), hits mostly inhibitors. B2RXH2; also: nearly all actives have a fitted effect of over 50% in size
Target sequence (B2RXH2 1-337 limits assumed): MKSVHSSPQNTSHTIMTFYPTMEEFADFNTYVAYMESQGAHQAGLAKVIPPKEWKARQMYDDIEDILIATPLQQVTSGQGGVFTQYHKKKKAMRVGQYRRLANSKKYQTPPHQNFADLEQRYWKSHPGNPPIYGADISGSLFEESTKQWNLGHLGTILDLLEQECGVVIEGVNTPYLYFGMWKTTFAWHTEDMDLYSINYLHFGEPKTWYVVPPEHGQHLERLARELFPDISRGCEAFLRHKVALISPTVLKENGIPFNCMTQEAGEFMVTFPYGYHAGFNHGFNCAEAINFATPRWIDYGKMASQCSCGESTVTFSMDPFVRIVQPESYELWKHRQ
Each line names hits and unclear results; the compound was inactive in the other large screens. Unless noted, calls follow the shape of the dose curve; as a rule, active = well fitted inhibition curve with a large enough effect (not every such curve was filed as active); inconclusive = small, poorly fitted or top-dose-only effect, or another doubt; inactive = no such curve, though single readings can be large or run the other way.

COc1ccc(Oc2ncc3nc(-c4cn(C)c5ccccc45)c(=O)n(C4CC4)c3n2)cc1	HTT ATP protect inconclusive, LMNA splice mod inconclusive (no result: HttQ103 aggreg, HPGD block, JMJD2E inh)
Cc1cc(C(F)F)n2ncc(C(=O)N3CCc4ccccc4C3)c2n1	HPGD block 22µM, ALDH1A1 block inconclusive
COc1ccc(NC(=O)CSc2nnc(NC(=O)c3ccccc3C(=O)O)s2)cc1	none (no result: HPGD block)
COc1cc(C(=S)N2CCCC2)ccc1O	HPGD block 28µM, ALDH1A1 block 14µM
CCOc1ccccc1N(CC)C(=O)c1noc2c1COc1ccc(C)cc1-2	none (no result: HTT ATP protect, HttQ103 aggreg, HPGD block, ALDH1A1 block, JMJD2E inh)
O=C(O)CC/C(=C\c1ccc(N2CCOCC2)c([N+](=O)[O-])c1)c1nc2ccccc2s1	ALDH1A1 block 6.31µM (no result: HPGD block)
COc1ccccc1N(CC(=O)Nc1cccnc1)S(C)(=O)=O	none
CC(C)C[C@@H](CC(=O)N[C@H](CC(=O)N[C@@H]1CCNC[C@H]1C(=O)N[C@H](CC(=O)N[C@@H](CCC(=O)O)CC(=O)O)Cc1ccccc1)C(C)C)NC(=O)[C@@H]1CCCC[C@H]1N	none (no result: HttQ103 aggreg, LMNA splice mod)
CCCc1cc(=O)oc2cc(C)c(CN3CCCC3)c(O)c12	ALDH1A1 block 35.5µM, JMJD2E inh inconclusive
C=CCN1C(=O)C2(/C(=C(\O)c3ccc4c(c3)OCCO4)C(=O)C(=O)N2CCCOC)c2ccccc21 (configuration not stated)	ALDH1A1 block 2.82µM
CCOc1ccc(NC(=O)Cn2sc3nc(C)cc(C)c3c2=O)cc1	JMJD2E inh inconclusive (no result: HPGD block, LMNA splice mod, ALDH1A1 block)
C/C(=N\NC(=O)c1ccc(-c2ccccc2)cc1)c1cccc(N)c1	ALDH1A1 block 22µM (no result: HPGD block)
O=C1[C@H]2O[C@@H]2[C@@H](O)[C@H]2[C@H]1CCn1c(=O)n(Cc3cc4c(cc3Cl)OCO4)c(=O)n12	HTT ATP protect inconclusive (no result: HttQ103 aggreg, HPGD block, LMNA splice mod, JMJD2E inh)
COc1ccc(NC(=O)CSc2nnc(-c3ccccc3C)n2N)cc1	HPGD block inconclusive, LMNA splice mod inconclusive, ALDH1A1 block 13µM
Cn1cnc([N+](=O)[O-])c1[Se]c1nc(N)nc2c1ncn2[C@@H]1O[C@@H](CO)[C@H](O)[C@@H]1O	none (no result: HttQ103 aggreg, LMNA splice mod, JMJD2E inh)
COCCNC(=O)[C@H](C)/C=C(\c1cccnc1)C(NC(=O)OCc1ccccc1)c1ccc(C(=O)OC)cc1 (some centres not stated)	none (no result: HttQ103 aggreg, LMNA splice mod)
CCc1cc(SC#N)cc(CC)c1NC(=O)CCl	HPGD block inconclusive, LMNA splice mod inconclusive, ALDH1A1 block 14.1µM (no result: HTT ATP protect)
O=C1OC(c2ccccc2)/C(=C(/O)c2ccccc2)C1=O (configuration not stated)	HTT ATP protect inconclusive, ALDH1A1 block 0.79µM
CCN(CC)c1ccc2c(Cl)c(Br)c(=O)oc2c1	HTT ATP protect inconclusive, HttQ103 aggreg inconclusive, LMNA splice mod inconclusive, ALDH1A1 block 3.16µM, JMJD2E inh inconclusive
CCOC(=O)c1c(NC(=O)Cc2cccs2)sc(C)c1C	HPGD block inconclusive, ALDH1A1 block 12.6µM
O=C(CCCCl)NC(=S)Nc1ccc(CN2CCOCC2)cc1	ALDH1A1 block 20µM (no result: HPGD block, LMNA splice mod)
CS(=O)(=O)Cc1cc(Sc2ccccc2)nc(-c2ccncc2)n1	ALDH1A1 block 11.2µM (no result: HPGD block)
C/C(=N\NC(=O)c1ccc(CN2CCOCC2)cc1)c1ccc([N+](=O)[O-])cc1	LMNA splice mod inconclusive, ALDH1A1 block inconclusive
CCCS(=O)(=O)NCCc1cc2c(OC)ccc(OC)c2[nH]c1=O	ALDH1A1 block inconclusive
CC(Oc1ccc(Cl)cc1Cl)C(=O)NNC(=O)C(=O)N1CCCCC1 (configuration not stated)	LMNA splice mod inconclusive
CS(=O)(=O)N(CC(=O)NCc1ccccn1)Cc1ccc(Cl)cc1	ALDH1A1 block 7.9µM
CC(C)(C)C(=O)/C(=C\c1ccc([N+](=O)[O-])cc1)n1cncn1	HTT ATP protect inconclusive, HttQ103 aggreg 5µM, HPGD block inconclusive, LMNA splice mod inconclusive
COc1cc(C=O)ccc1OCC(=O)N1CCCC1	JMJD2E inh inconclusive (no result: HPGD block)
